Records with an inconclusive call do not appear. Values without a mark were called inactive. The source made the active and inactive calls. The call rests on the fitted dose curve; in most records, active means well fitted curve in the direction sought with a large enough effect; inconclusive means small, poorly fitted or top-dose-only effect, or another doubt; inactive means no such curve, though single readings can be large; an effect the other way counts as inactive or inconclusive.

The first assay concerns Zika virus NS2B-NS3 protease (linked). In words: 384 well plate NINDS AMC confirmatory qHTS for Zika virus inhibitors (AID 1347163). Further: potency means the concentration at half of the fitted maximal effect; nearly all actives have a fitted effect of over 50% in size. Conditions: Recombinant NS2B-NS3 protease, Ac-VKTGKR-AMC fluorescence. The gist of the method:
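Linked NS2B-NS3 protease (final 5 nM, 30 nM or 60 nM) was preincubated with compounds (final up to 1 mM) for ~15 minutes. Ac-VKTGKR-AMC substrate (final 30 microM) then reacted for 25 minutes at room temperature in the dark. Fluorescence (ex 355/em 460 nm) was normalized to no-enzyme and no-inhibitor controls.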
(In general: In qHTS, concentration-response curves come from the screen itself.)
Take `COc1ccc(Br)cc1S(=O)(=O)NC(=O)/C=C/c1ccccc1Cc1ccc2ccccc2c1`: the Potency is 0.251 µM (active).
The same measure, in the same setting: to `O=C(Nc1cccc(C(=O)Nc2ccc(S(=O)(=O)O)c3cc(S(=O)(=O)O)cc(S(=O)(=O)O)c23)c1)Nc1cccc(C(=O)Nc2ccc(S(=O)(=O)O)c3cc(S(=O)(=O)O)cc(S(=O)(=O)O)c23)c1` belongs 22.4 µM (active); to `O=C1NC(=O)/C(=C/c2ccc(-c3ccc(F)cc3O)o2)S1`, 63.1 µM (active).
Same read-out and setting: to `O=C(NOCC1CC1)c1cc(Br)c(F)c(F)c1Nc1ccc(I)cc1Cl` belongs 44.7 µM (active).
`CN(C)[C@@H]1C(=O)C(C(=O)NCN2CCCC2)=C(O)[C@@]2(O)C(=O)C3=C(O)c4c(O)cccc4[C@@](C)(O)C3C[C@@H]12` (stereo partly specified): the Potency was 0.891 µM (active).
Still for that read-out and setting: to `O=C(c1cc(O)c(O)c([N+](=O)[O-])c1)c1ccccc1F` belongs 112 µM (active).

For another assay, the system named is Zika virus NS2B-NS3 protease (linked construct). Nature of the assay: 384 well plate NINDS Rhodamine confirmatory qHTS for Zika virus inhibitors (AID 1347164). Further: nearly all actives have a fitted effect of over 65% in size. Further: potency means the concentration at half of the fitted maximal effect.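 On activity change, negative = inhibition: top concentration of the series differs between compounds; plate controls were no-inhibitor control for no effect and no-enzyme control for full effect.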 Conditions: rhodamine-110 peptide substrate fluorescence; series mostly up to 100 µM; activity change, negative = inhibition: at the top concentration. The gist of the method: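 Cleavage of Ac-LKRR-Rhodamine 110 (10 microM final) by linked protease (final 5, 30 or 60 nM) was followed as fluorescence at 485/538 nm after 25 min, room temperature, dark. Compounds preincubated ~15 min.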
For the molecule `COc1ccc(Br)cc1S(=O)(=O)NC(=O)/C=C/c1ccccc1Cc1ccc2ccccc2c1`, the “activity change, negative = inhibition” value was -26.7%.
Consider `O=C1NC(=O)/C(=C/c2ccc(-c3ccc(F)cc3O)o2)S1`, for which the Potency is 20 µM (active).
Consider `O=C(NOCC1CC1)c1cc(Br)c(F)c(F)c1Nc1ccc(I)cc1Cl`, for which the Potency is 31.6 µM (active).
Still for that read-out and setting: with `CN(C)[C@@H]1C(=O)C(C(=O)NCN2CCCC2)=C(O)[C@@]2(O)C(=O)C3=C(O)c4c(O)cccc4[C@@](C)(O)C3C[C@@H]12` (stereo partly specified) the figure was 44.7 µM (active); with `O=C(c1cc(O)c(O)c([N+](=O)[O-])c1)c1ccccc1F`, 0.398 µM (active).

For the next assay, the target named is Lysine-specific demethylase 5B (Homo sapiens) (UniProt Q9UGL1). Nature of the assay: Optimization screen for KDM5B Histone Demethylases FDH coupled qHTS against the LOPAC library (AID 1347166). Further: 0% is about no effect. Conditions: KDM5B demethylation, FDH-coupled NADH fluorescence (FDH is formaldehyde dehydrogenase); series mostly up to 57.5 µM; activity, negative = inhibition: at the top concentration. The gist of the method: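 KDM5BDeltaAP (200nM final) preincubated 10 min with compound, then 12.5uM H3K4Me3, 25uM a-ketoglutarate, ascorbate, Fe(II), NAD+ and FDH added; 50mM HEPES pH 7.5, 0.01% Tween-20. NADH fluorescence (340/450 nm) change over 30 min, room temperature.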
Sequence of Lysine-specific demethylase 5B (Homo sapiens) (Q9UGL1 whole entry, looked up): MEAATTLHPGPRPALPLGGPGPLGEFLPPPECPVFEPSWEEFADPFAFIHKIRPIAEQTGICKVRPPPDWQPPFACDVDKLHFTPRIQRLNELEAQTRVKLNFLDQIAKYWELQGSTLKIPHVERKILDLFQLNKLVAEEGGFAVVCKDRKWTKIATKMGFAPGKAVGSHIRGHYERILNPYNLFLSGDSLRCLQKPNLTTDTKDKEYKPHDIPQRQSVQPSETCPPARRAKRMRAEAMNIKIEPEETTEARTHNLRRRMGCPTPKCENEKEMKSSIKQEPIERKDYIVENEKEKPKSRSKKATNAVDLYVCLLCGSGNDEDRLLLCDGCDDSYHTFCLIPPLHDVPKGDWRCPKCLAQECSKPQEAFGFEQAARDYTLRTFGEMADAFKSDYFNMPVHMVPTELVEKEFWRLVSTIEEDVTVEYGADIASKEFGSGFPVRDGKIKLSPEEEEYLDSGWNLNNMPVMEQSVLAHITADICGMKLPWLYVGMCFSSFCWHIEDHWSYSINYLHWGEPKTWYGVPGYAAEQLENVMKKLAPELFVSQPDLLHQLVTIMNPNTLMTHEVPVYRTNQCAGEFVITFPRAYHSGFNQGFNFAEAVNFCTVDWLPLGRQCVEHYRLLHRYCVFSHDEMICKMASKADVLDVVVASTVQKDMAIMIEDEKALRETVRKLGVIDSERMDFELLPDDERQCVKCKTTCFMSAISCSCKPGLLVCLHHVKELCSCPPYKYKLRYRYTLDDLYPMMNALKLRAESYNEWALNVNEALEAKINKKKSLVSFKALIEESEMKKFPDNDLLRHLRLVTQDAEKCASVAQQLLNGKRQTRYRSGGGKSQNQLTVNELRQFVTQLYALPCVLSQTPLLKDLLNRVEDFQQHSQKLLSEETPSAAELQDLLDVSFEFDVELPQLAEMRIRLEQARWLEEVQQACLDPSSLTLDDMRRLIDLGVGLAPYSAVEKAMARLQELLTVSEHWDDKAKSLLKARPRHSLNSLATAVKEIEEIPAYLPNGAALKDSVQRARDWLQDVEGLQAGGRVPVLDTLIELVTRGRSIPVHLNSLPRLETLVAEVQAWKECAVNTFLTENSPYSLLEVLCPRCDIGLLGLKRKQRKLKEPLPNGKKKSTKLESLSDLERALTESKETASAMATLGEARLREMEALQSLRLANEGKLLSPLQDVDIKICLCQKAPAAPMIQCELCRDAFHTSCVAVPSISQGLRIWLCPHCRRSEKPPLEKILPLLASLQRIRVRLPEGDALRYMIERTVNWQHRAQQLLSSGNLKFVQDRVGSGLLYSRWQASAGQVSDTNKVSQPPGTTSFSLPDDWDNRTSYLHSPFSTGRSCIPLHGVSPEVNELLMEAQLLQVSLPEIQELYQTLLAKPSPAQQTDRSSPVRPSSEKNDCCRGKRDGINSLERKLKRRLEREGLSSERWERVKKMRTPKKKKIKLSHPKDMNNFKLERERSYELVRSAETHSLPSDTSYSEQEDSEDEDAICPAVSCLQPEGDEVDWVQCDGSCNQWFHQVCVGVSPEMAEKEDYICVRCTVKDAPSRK
For the molecule `Cc1cc2c(cc1Cl)N(C(=O)Nc1ccc(Oc3cccnc3C)nc1)CC2`, the “activity, negative = inhibition” value is -18.3%.
Regarding `COc1cc(SC)ccc1C(=O)N1CCC(Cc2ccccc2)CC1`, the “activity, negative = inhibition” value was -14.2%.
Regarding `CC(COc1ccc(/C=C/c2ccccc2)cc1)[N+](C)(C)C` (stereo unspecified), the “activity, negative = inhibition” value is -17.6%.
In the case of `O=C(Nc1cccc(C(=O)Nc2ccc(S(=O)(=O)O)c3cc(S(=O)(=O)O)cc(S(=O)(=O)O)c23)c1)Nc1cccc(C(=O)Nc2ccc(S(=O)(=O)O)c3cc(S(=O)(=O)O)cc(S(=O)(=O)O)c23)c1`, the “activity, negative = inhibition” value is -15.4%.
As for `COc1cccc(C(=O)NCCN2CCN(c3ccc(Cl)cc3)CC2)c1`, the “activity, negative = inhibition” value is -6.43%.
Turning to `OC[C@H]1O[C@@H](n2cnc3c(NC4CCCCC4)ncnc32)[C@H](O)[C@@H]1O`, the “activity, negative = inhibition” value was -5.53%.
On the same count and under the same terms, to `OCC1O[C@H](O)C(Cl)C(O)C1O` (stereo partly specified) belongs -5.71%.
Same read-out and setting: with `CN1C2CC(OC(=O)[C@H](CO)c3ccccc3)CC1C1OC12` (stereo partly specified) the figure was -1.91%; with `NC(CCCP(=O)(O)O)C(=O)O` (stereo unspecified), -2.53%; with `CCCCCC(O)c1cccc(OCc2ccc3ccccc3n2)c1` (stereo unspecified), -10.2%.
On the same count and under the same terms, to `Fc1cccc(/C=N/N=C/c2cccc(F)c2)c1` belongs -5.62%; to `O=C(O)CC1CC(c2ccccc2)=NO1` (stereo unspecified), -4.66%.
As for `CCC1C(=O)OCC1Cc1cncn1C` (stereo unspecified), the outcome was inactive.
Regarding `COc1cc2c(CCNC(C)=O)c[nH]c2cc1Cl`, the “activity, negative = inhibition” value is -0.505%.
Take `O=C(O)CNC(=O)C(CS)Cc1ccccc1` (stereo unspecified): the “activity, negative = inhibition” value is 1.94%.
`CC1(C)CCC=[N+]1[O-]`: the “activity, negative = inhibition” value is 0.777%.
Same read-out and setting: to `CCCN(CC1CC1)c1nc(C)nc(Nc2c(Cl)cc(Cl)cc2Cl)c1Cl` belongs -4.08%; to `CC1OC1P(=O)(O)O` (stereo unspecified), 8.08%; to `NC[C@@H]1O[C@H](C23CC4CC(CC(C4)C2)C3)Cc2c1ccc(O)c2O`, -20.3%.
Still for that read-out and setting: to `NC[C@H]1O[C@@H](n2cnc3c(N)ncnc32)[C@H](O)[C@@H]1O` belongs -0.143%; to `Nc1ncnc2c1ncn2[C@@H]1O[C@H](COP(=O)(O)CP(=O)(O)OP(=O)(O)O)[C@@H](O)[C@H]1O`, -0.378%.
The same measure, in the same setting: to `N#C/C(=C\c1ccc(-c2cc(Cl)ccc2Cl)o1)C(=O)Nc1cccc2ncccc12` belongs -29.1%; to `CN1CC(=O)N/C1=N/C(=O)Nc1cccc(Cl)c1`, -8.11%.
In the case of `Nc1ncnc2c1c(I)cn2[C@@H]1C[C@H](N)[C@@H](O)[C@H]1O`, the “activity, negative = inhibition” value is -16%.
On to `C[N+](C)(C)CCOP(=O)(O)OP(=O)([O-])OC[C@H]1O[C@@H](n2ccc(N)nc2=O)[C@H](O)[C@@H]1O`, for which the “activity, negative = inhibition” value was -0.67%.
With `CCOC(=O)N1CCN(/[N+]([O-])=N/Oc2ccc([N+](=O)[O-])cc2[N+](=O)[O-])CC1`, the “activity, negative = inhibition” value is -4.55%.
Still for that read-out and setting: to `Nc1nc(Cl)nc2c1ncn2[C@@H]1O[C@H](CO)[C@@H](O)[C@H]1O` belongs -4.14%; to `CN1[C@@H](CC(=O)c2ccccc2)CCC[C@H]1C[C@H](O)c1ccccc1`, -3.01%; to `CN1CCc2cccc3c2C1Cc1ccc(O)c(O)c1-3` (stereo unspecified), -26.9%.
In the case of `C#C[C@]1(O)CC[C@H]2[C@@H]3CCC4=Cc5oncc5CC4(C)[C@H]3CCC21C` (stereo partly specified), the “activity, negative = inhibition” value is -2.3%.
Same read-out and setting: with `CNC(=O)[C@H]1O[C@@H](n2cnc3c(NCc4ccc(N)cc4)ncnc32)[C@H](O)[C@@H]1O` the figure was -11.4%.
Same read-out and setting: with `O=C(O)[C@@H]1C[C@H](C(=O)O)N1` the figure was 5.51%.

Test system in another assay: not listed separately
Nature of the assay: HepG2 cells viability qHTS for Zika virus inhibitors (AID 1347168). Further: on the % scale 0 is the no-effect control and ±100 the full control effect. The conditions noted are these: Zika counter-screen; series mostly up to 45.9 µM; activity change, negative = cytotoxicity: at the top concentration. The gist of the method: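 Counter-screen for cytotoxicity of hits from NS2B-NS3 protease qHTS. Overnight-attached cells (2.5 x 10^5 cells/mL, DMEM/4% FBS) were dosed in titration, incubated 24 to 48 hours, then assayed by CellTiter Glo.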
`COc1ccc(Br)cc1S(=O)(=O)NC(=O)/C=C/c1ccccc1Cc1ccc2ccccc2c1`: the “activity change, negative = cytotoxicity” value was 1.53%.
For the molecule `O=C1NC(=O)/C(=C/c2ccc(-c3ccc(F)cc3O)o2)S1`, the “activity change, negative = cytotoxicity” value was 3.75%.
The same measure, in the same setting: to `O=C(c1cc(O)c(O)c([N+](=O)[O-])c1)c1ccccc1F` belongs 6.28%.

The values are drawn from PubChem BioAssay (NCATS).
